# Assay results from PubChem BioAssay (Tox21).
# Records with an inconclusive call do not appear. Where a call stands in place of a potency, no number is given. A number with no mark means an inactive call. Calls of active or inactive are those of the source. Unless noted, calls follow the shape of the dose curve; as a rule, active = well fitted curve in the direction sought with a large enough effect in the repeat runs; inconclusive = weak or mixed curves; inactive = no such curve, though single readings can be large; an effect the other way counts as inactive or inconclusive.
# Legend:
# [1] = qHTS assay to identify small molecule antagonists of the estrogen related receptor (ERR) signaling pathway from Tox21 library - cell viability counter screen (AID 1224834); also: nearly all actives have a fitted effect of over 30% in size
# Method in brief: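 After 17.5 h of compound exposure at 37 C, ERR cells are incubated with CellTiter-Fluor for 30 min and fluorescence intensity serves as the viability measure.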
# [2] = molecular target: Luciferin 4-monooxygenase (Photinus pyralis) (UniProt P08659); experiment: qHTS assay to identify small molecule inhibitors of firefly luciferase (AID 1224835); also: nearly all actives have a fitted effect of over 25% in size; also: potency is read from the fitted curve at half-maximal effect; as to activity change, negative = inhibition: series mostly up to about 120 µM
# Luciferin 4-monooxygenase (Photinus pyralis), sequence (P08659 whole entry, looked up): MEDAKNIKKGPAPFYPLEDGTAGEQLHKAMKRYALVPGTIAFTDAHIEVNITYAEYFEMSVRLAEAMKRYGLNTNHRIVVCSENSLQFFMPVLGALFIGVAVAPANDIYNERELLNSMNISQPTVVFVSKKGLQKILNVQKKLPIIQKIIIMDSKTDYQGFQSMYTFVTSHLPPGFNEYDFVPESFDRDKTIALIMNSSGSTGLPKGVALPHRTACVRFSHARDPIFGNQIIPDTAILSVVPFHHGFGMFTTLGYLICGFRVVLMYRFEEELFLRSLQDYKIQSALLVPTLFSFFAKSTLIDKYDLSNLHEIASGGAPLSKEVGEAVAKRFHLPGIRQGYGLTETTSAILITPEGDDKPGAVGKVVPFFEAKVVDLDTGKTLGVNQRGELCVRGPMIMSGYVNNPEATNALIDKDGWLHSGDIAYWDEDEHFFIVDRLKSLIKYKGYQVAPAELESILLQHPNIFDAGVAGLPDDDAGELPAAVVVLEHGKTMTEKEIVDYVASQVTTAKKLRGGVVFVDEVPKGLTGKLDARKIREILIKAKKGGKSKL
# Method in brief: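 Biochemical qHTS: compounds run as interplate titrations against purified firefly enzyme, with D-luciferin and ATP each at its KM concentration. Light output recorded by CCD imaging.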
# [3] = qHTS assay to identify small molecule agonists of the constitutive androstane receptor (CAR) signaling pathway - cell viability counter screen (AID 1224836); also: series mostly up to about 92 µM; nearly all actives have a fitted effect of over 45% in size
# Method in brief: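 Cells were seeded and incubated 4 hrs. Compounds were added across 15 concentrations together with PK11195 at 0.75 uM final. Plates were incubated 23 hrs at 37 C. CellTiter-Fluor was added and fluorescence measured.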
# [4] = qHTS assay to identify small molecule antagonists of the constitutive androstane receptor (CAR) signaling pathway - cell viability counter screen (AID 1224837); also: series mostly up to about 92 µM; nearly all actives have a fitted effect of over 45% in size
# Method in brief: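 Counter screen run in HepG2-CYP2B6-hCAR cells: 4 hr settle, compound titration (15 concentrations) with 50 nM CITCO, 23 hr at 37 C/5% CO2, CellTiter-Fluor fluorescence.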
# [5] = molecular target: Nuclear receptor subfamily 1 group I member 3 (Homo sapiens) (UniProt Q14994); experiment: qHTS assay to identify small molecule antagonists of the constitutive androstane receptor (CAR) signaling pathway (AID 1224838);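 also: HepG2 cells stably expressing hCAR with CYP2B6 luciferase reporter stimulated by CITCO; nearly all actives have a fitted effect of over 40% in size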
# Nuclear receptor subfamily 1 group I member 3 (Homo sapiens), sequence (Q14994 whole entry, looked up): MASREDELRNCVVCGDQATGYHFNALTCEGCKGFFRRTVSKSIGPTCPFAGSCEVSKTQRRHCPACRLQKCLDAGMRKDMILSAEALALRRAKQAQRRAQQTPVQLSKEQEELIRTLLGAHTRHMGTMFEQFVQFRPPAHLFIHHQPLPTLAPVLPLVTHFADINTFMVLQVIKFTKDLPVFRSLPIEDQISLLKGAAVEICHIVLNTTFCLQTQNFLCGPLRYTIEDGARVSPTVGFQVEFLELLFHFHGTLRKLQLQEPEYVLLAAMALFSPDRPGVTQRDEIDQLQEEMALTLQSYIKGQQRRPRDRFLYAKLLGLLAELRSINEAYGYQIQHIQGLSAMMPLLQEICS
# Method in brief: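 Cell line: HepG2 double-stable for hCAR and CYP2B6-2.2kb reporter. Agonist: CITCO, 50 nM final. Compounds: 15 concentrations, 24 h, 37 C. Detection: ONE-Glo luminescence.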
# [6] = qHTS assay to identify small molecule antagonists of the estrogen related receptor signaling pathway with the pleiotropic PPARgamma coactivator (PGC) from Tox21 10K library - cell viability counter screen (AID 1224840; active = well fitted cell-killing curve with a large enough effect in the repeat runs, not every such curve was filed as active; also: nearly all actives have a fitted effect of over 40% in size)
# Method in brief: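 Following seeding of 2,000 PGC/ERR cells/well and 6 hours' incubation, test compounds were delivered in DMSO. The plates then sat 17.5 hours at 37 C before a fluorogenic live-cell protease reagent (CellTiter-Fluor) was read after 30 min.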
# [7] = qHTS assay to identify small molecule antagonists of the estrogen related receptor signaling pathway with the pleiotropic PPARgamma coactivator (PGC) from Tox21 10K library (AID 1224841; call rule not given here; also: series mostly up to about 92 µM; actives are mostly falling curves and most rising ones were filed inactive; nearly all actives have a fitted effect of over 50% in size)
# Method in brief: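 qHTS antagonist format: PGC/ERR cells, 2k/well, compound in DMSO by pin transfer after 6 h attachment, 18 h treatment at 37 C, One-Glo luminescence read at 30 min.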
# [8] = qHTS assay to identify small molecule agonists of the estrogen related receptor signaling pathway with the pleiotropic PPARgamma coactivator (PGC) from Tox21 10K library (AID 1224842); also: nearly all actives have a fitted effect of over 15% in size; also: potency is read from the fitted curve at half-maximal effect
# Method in brief: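 PGC/ERR reporter cell line, 2,000 cells per well, incubated 6 h at 37 C before 23 nL compound in DMSO was added. After 18 h at 37 C, One-Glo luminescence read following 30 min at room temperature.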
# [9] = molecular target: Nuclear receptor subfamily 1 group I member 3 (Homo sapiens) (UniProt Q14994); experiment: qHTS assay to identify small molecule agonists of the constitutive androstane receptor (CAR) signaling pathway (AID 1224839);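 also: HepG2 cells stably carrying human CAR and a CYP2B6 luciferase reporter; series mostly up to about 92 µM; nearly all actives have a fitted effect of over 15% in size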
# Method in brief: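 Cells were plated and incubated 4 hrs, then dosed with compounds at 15 concentrations. PK11195 was added to 0.75 uM final. After 24 hrs at 37 C, luciferase luminescence was measured.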
smiles,measurement,setting,value
Oc1ccc2c(c1)OC[C@@H](N1CCC(O)(c3ccc(F)cc3)CC1)[C@H]2O,Potency,[1],inactive
same,Potency,[2],1.55 µM (active)
same,outcome,[3],inactive
same,outcome,[4],inactive
same,Potency,[5],inactive
same,outcome,[6],inactive
same,Potency,[7],inactive
same,Potency,[8],4.73 µM (active)
C=C(C)C1CC=C(C)C(O)C1 (stereo not drawn),Potency,[1],inactive
same,Potency,[2],inactive
same,outcome,[3],inactive
same,outcome,[4],inactive
same,Potency,[5],inactive
same,outcome,[6],inactive
same,Potency,[8],inactive
c1ccc(CCCc2ccccn2)cc1,Potency,[1],inactive
same,Potency,[2],31.7 µM (active)
same,outcome,[3],inactive
same,outcome,[4],inactive
same,Potency,[5],inactive
same,outcome,[6],inactive
COC(=O)CCCC(=O)O,Potency,[1],inactive
same,Potency,[2],inactive
same,outcome,[3],inactive
same,outcome,[4],inactive
same,Potency,[5],inactive
same,outcome,[6],inactive
COc1cc(CCC(C)=O)ccc1O,Potency,[1],inactive
same,Potency,[2],inactive
same,outcome,[3],inactive
same,outcome,[4],inactive
same,Potency,[5],inactive
same,Potency,[9],inactive
same,outcome,[6],inactive
same,Potency,[8],inactive
CCCCCCCCN(C)CCCCCCCC,Potency,[1],inactive
same,Potency,[2],inactive
same,outcome,[3],inactive
same,outcome,[4],inactive
same,Potency,[5],inactive
same,outcome,[6],inactive
same,Potency,[7],inactive
same,Potency,[8],inactive
C=C[Si](OC)(OC)OC,Potency,[1],inactive
same,Potency,[2],inactive
same,outcome,[3],inactive
same,outcome,[4],inactive
same,Potency,[5],inactive
same,outcome,[6],inactive
NC(=O)Nc1nc2ccccc2[nH]1,Potency,[1],inactive
same,Potency,[2],inactive
same,outcome,[3],inactive
same,outcome,[4],inactive
same,Potency,[5],inactive
same,outcome,[6],inactive
C#CC(O)CCCCC (stereo not drawn),Potency,[1],inactive
same,Potency,[2],inactive
same,outcome,[3],inactive
same,outcome,[4],inactive
same,Potency,[5],inactive
same,outcome,[6],inactive
CCN1CCCC1CNC(=O)c1cc(S(N)(=O)=O)ccc1OC (stereo not drawn),Potency,[1],inactive
same,Potency,[2],inactive
same,outcome,[3],inactive
same,outcome,[4],inactive
same,Potency,[5],inactive
same,outcome,[6],inactive
O=C(O)C(O)[C@H](O)[C@@H](O)[C@H](O)[C@H](O)CO (stereo partly drawn),Potency,[1],inactive
same,Potency,[2],inactive
same,outcome,[3],inactive
same,outcome,[4],inactive
same,Potency,[5],inactive
same,outcome,[6],inactive
same,Potency,[8],inactive
c1ccc(SCCSc2ccccc2)cc1,Potency,[1],inactive
same,Potency,[2],7.9 µM (active)
same,outcome,[3],inactive
same,outcome,[4],inactive
same,Potency,[5],inactive
same,outcome,[6],inactive
same,Potency,[7],inactive
same,Potency,[8],5.4 µM (active)
CCCCNc1ccccc1,Potency,[1],inactive
same,Potency,[2],inactive
same,outcome,[3],inactive
same,outcome,[4],inactive
same,Potency,[5],inactive
same,outcome,[6],inactive
COCCOC(=O)CC#N,Potency,[1],inactive
same,Potency,[2],inactive
same,outcome,[3],inactive
same,outcome,[4],inactive
same,Potency,[5],inactive
same,outcome,[6],inactive
CCCOc1ccccc1-c1nc2n[nH]nc2c(=O)[nH]1,Potency,[1],inactive
same,Potency,[2],inactive
same,outcome,[3],inactive
same,outcome,[4],inactive
same,Potency,[5],inactive
same,outcome,[6],inactive
CCCCCCCCCCC1CO1 (stereo not drawn),Potency,[1],inactive
same,Potency,[2],inactive
same,outcome,[3],inactive
same,outcome,[4],inactive
same,Potency,[5],inactive
same,outcome,[6],inactive
COC(=O)C1=C(C)NC(C)=C(C(=O)OCC(C)=O)C1c1ccccc1[N+](=O)[O-] (stereo not drawn),Potency,[1],inactive
same,Potency,[2],inactive
same,outcome,[3],inactive
same,outcome,[4],inactive
same,Potency,[5],inactive
same,outcome,[6],inactive
same,Potency,[7],inactive
same,Potency,[8],inactive
CC(C)CCOC(=O)CC(C)C,Potency,[1],inactive
same,Potency,[2],inactive
same,outcome,[3],inactive
same,outcome,[4],inactive
same,Potency,[5],inactive
same,outcome,[6],inactive
FC(F)(F)C(F)(F)C(F)(F)C(F)(F)C(F)(F)C(F)(F)C(F)(F)C(F)(F)C(F)(F)C(F)(F)F,"viability change, negative = cytotoxic",[1],3.38% [at 8.39 µM]
same,"activity change, negative = inhibition",[2],-2.43% [at 10.5 µM]
same,"viability change, negative = cytotoxic",[3],1.23% [at 8.39 µM]
same,"activity change, negative = cytotoxicity",[4],0.303% [at 8.39 µM]
same,"activity, negative = inhibition",[5],41.9% [at 8.39 µM]
same,"viability change, negative = cytotoxic",[6],-2.77% [at 8.39 µM]
O=Cc1ccccc1[N+](=O)[O-],Potency,[1],inactive
same,Potency,[2],inactive
same,outcome,[3],inactive
same,outcome,[4],inactive
same,Potency,[5],inactive
same,outcome,[6],inactive
same,Potency,[7],inactive
same,Potency,[8],inactive
CN(C)CCOC(c1ccc(Cl)cc1)c1ccccn1 (stereo not drawn),Potency,[1],inactive
same,Potency,[2],inactive
same,outcome,[3],inactive
same,outcome,[4],inactive
same,Potency,[5],inactive
same,outcome,[6],inactive
NC(=O)CCCCC1CCSS1 (stereo not drawn),Potency,[1],inactive
same,Potency,[2],inactive
same,outcome,[3],inactive
same,outcome,[4],inactive
same,Potency,[5],inactive
same,outcome,[6],inactive
CCC(=O)/C=C/c1ccc(OC)cc1,Potency,[1],inactive
same,Potency,[2],35.6 µM (active)
same,outcome,[3],inactive
same,outcome,[4],inactive
same,Potency,[5],inactive
same,outcome,[6],inactive
same,Potency,[8],inactive
CC(=O)N[C@@H](CCC(N)=O)C(=O)O,Potency,[1],inactive
same,Potency,[2],inactive
same,outcome,[3],inactive
same,outcome,[4],inactive
same,Potency,[9],inactive
same,outcome,[6],inactive
Cn1cnc2c(=O)[nH]c(N)nc21,Potency,[1],inactive
same,Potency,[2],inactive
same,outcome,[3],inactive
same,outcome,[4],inactive
same,Potency,[5],inactive
same,outcome,[6],inactive
CNC(=O)c1c(I)c(NC(=O)CCCCC(=O)Nc2c(I)c(C(=O)O)c(I)c(C(=O)NC)c2I)c(I)c(C(=O)O)c1I,Potency,[1],inactive
same,Potency,[2],inactive
same,outcome,[3],inactive
same,outcome,[4],inactive
same,Potency,[5],inactive
same,outcome,[6],inactive
same,Potency,[8],inactive
C(=C(c1ccccc1)c1ccccc1)c1ccccc1,Potency,[1],inactive
same,Potency,[2],inactive
same,outcome,[3],inactive
same,outcome,[4],inactive
same,Potency,[5],inactive
same,outcome,[6],inactive
C[N+](C)(C)CC[N+]1(C)Cc2c(Cl)c(Cl)c(Cl)c(Cl)c2C1,Potency,[1],inactive
same,Potency,[2],inactive
same,outcome,[3],inactive
same,outcome,[4],inactive
same,outcome,[6],inactive
NC(N)=NS(=O)(=O)c1ccc(N)cc1,Potency,[1],inactive
same,Potency,[2],inactive
same,outcome,[3],inactive
same,outcome,[4],inactive
same,outcome,[6],inactive
Cc1ccccc1C(=O)O,Potency,[1],inactive
same,Potency,[2],inactive
same,outcome,[3],inactive
same,outcome,[4],inactive
same,outcome,[6],inactive
NS(=O)(=O)c1cc(C2(O)NC(=O)c3ccccc32)ccc1Cl (stereo not drawn),Potency,[1],inactive
same,Potency,[2],inactive
same,outcome,[3],inactive
same,outcome,[4],inactive
same,outcome,[6],inactive
C=C(C)C(=O)OCCCCCCCCCCCCCCCCCC,"viability change, negative = cytotoxic",[1],-0.607% [at 19 µM]
same,"activity change, negative = inhibition",[2],-0.803% [at 23.6 µM]
same,"viability change, negative = cytotoxic",[3],1.14% [at 19 µM]
same,"activity change, negative = cytotoxicity",[4],4.26% [at 19 µM]
same,"viability change, negative = cytotoxic",[6],1.61% [at 19 µM]
CCC(=O)c1cccc(Cl)c1,Potency,[1],inactive
same,Potency,[2],inactive
same,outcome,[3],inactive
same,outcome,[4],inactive
same,outcome,[6],inactive
Nc1cc(C(Cl)=C(Cl)Cl)c(S(N)(=O)=O)cc1S(N)(=O)=O,Potency,[1],inactive
same,Potency,[2],inactive
same,outcome,[3],inactive
same,outcome,[4],inactive
same,outcome,[6],inactive
